Assay results from PubChem BioAssay (EPA / NIEHS).
The source holds several records for some structures; these can differ, active in one and inactive in another. Active and inactive are the calls of the source. The calls were made as follows: active = hit-call score of the fitted dose curve at least 0.9, where 1 is the maximum; inactive = score below 0.9.

Experiment: IUF_NPC2b_neuronal_migration_120hr: Leibniz Research Institute for Environmental Medicine (IUF) 120-hour Neural Progenitor Cell Migration Assay for Neuron Migration (NPC2b) (AID 2284300)
Description: IUF_NPC2-5 is a cell-based, multiplexed assay that uses hNPC, a human primary neural progenitor cells, with measurements taken at 72 or 120 hours after chemical dosing in a 96-well plate. Human neural progenitor cells (hNPC) are generated from human fetal brain cortex at gestational week (GW) 16-19. In the neural progenitor cell migration and differentiation assay (NPC2-5), hNPCs grown as spheres are plated on an extracellular matrix and migrate and differentiate out of the sphere core. The processes radial glia migration, neuronal and oligodendrocyte migration as well as neuronal differentiation, neuronal morphology and oligodendrocyte differentiation are studied using automated phase contrast imaging and automated fluorescence imaging in combination with high content image analysis. In parallel, the cell viability is assessed using an alamar blue viability assay and the cytotoxicity using a lactate dehydrogenase dependent membrane integrity assay.IUF_NPC2b_neuronal_migration_120hr is one of 12 assay components measured from the IUF_NPC2-5 assay. Neuronal migration distance at 120 hr is the mean distance of all neurons from the edge of the sphere core to each individual neuron (see IUF_NPC3_neuronal_differentiation_120hr). Neuronal migration is normalized to radial glia migration distance at 120 hr.Data from the IUF_NPC2b_neuronal_migration_120hr component was analyzed at the endpoint IUF_NPC2b_neuronal_migration_120hr in the positive analysis fitting direction relative to DMSO as the negative control and baseline of activity. Using a type of migration reporter, gain or loss-of-signal activity can be used to understand developmental effects.
Culture protocol: After the cell expansion period the cells are cultured for up to four weeks in which they are passaged every week as described in 3.6. Between one to three days after passaging spheres at a size of 0.3 mm are picked for the test method. For the assessment of neural progenitor cell migration and differentiation, the spheres are plated on poly-D-lysine/laminin coated 96-well flat bottom plates in differentiation medium (N2) to initiate migration and differentiation. Thereby one 0.3 mm big sphere is plated in the middle of a well. The differentiation medium consists of DMEM and Ham's F12 at a ratio of 3 to 1 supplemented with 1% N2 and 1% penicillin and streptomycin. Within 5 days NPCs radially migrate out of the sphere core and differentiate into radial glia cells (nestin positive), neurons (TUBB3 positive), oligodendrocytes (O4 positive) and astrocytes (GFAP positive). Cultivation during the test method is performed at 37C and 5% CO2 at a ph of 7.2-7.6.Exposure: 0.3 mm big hNPC are plated in the already prepared test conditions. Exposure starts at day 0 of differentiation and is continued over five days of differentiation until the experiment is terminated. Cells are fed with fresh medium at day 3 of differentiation. Therefore, half of the test condition solution (e.g. solvent control or compound dilution) is replaced by freshly prepared test condition solution.Test Method: Migration distance and cytotoxicity is determined after 72 hours based on brightfield images of each well. The assay is terminated by the assessment of cell viability and cytotoxicity as well as cell fixation after 120 h. Immunocytochemistry is performed for Hoechst positive nuclei, TUBB3 positive neurons and O4 positive oligodendrocytes. On the ICC images, migration after 120 hours, neuronal and oligodendrocyte number, neuronal morphology and neuron/oligodendrocyte specific migration is assessed. immunocytochemical staining (ICC) generates an image for each sphere. The plates are scanned using an automated high content imaging device and all nuclei and their positions are determined automatically based on their intensity and size. Images are imported to the Omnisphero software to run the image analysis that measures the following endpoints. […]

SMILES | AC50 | outcome
[CH3][Hg][Cl] | 0.138 µM (active) | inactive
COP(=O)(OC)SCN1C(=O)c2ccccc2C1=O | – | inactive
Cc1ccc(OP(=O)(Oc2ccc(C)cc2)Oc2ccc(C)cc2)cc1 (tested in a mixture with another compound) | – | inactive
CCOP(=O)(OCC)OC(Cl)C(Cl)(Cl)Cl (configuration not stated) | – | inactive
CC(C)CC(C)c1sccc1NC(=O)c1cn(C)nc1C(F)(F)F (configuration not stated) | – | inactive
CC(=O)[O-].[Tl+] | 33 µM (active) | –
CC1(C)C(C=C(Cl)Cl)C1C(=O)O[C@H](C#N)c1cccc(Oc2ccccc2)c1 (some centres not stated) | – | inactive
CCOP(=O)(Oc1cnc(C(C)(C)C)nc1)OC(C)C (configuration not stated) | – | inactive
CC1(C)[C@H](C(=O)O[C@H](C#N)c2cccc(Oc3ccccc3)c2)[C@@H]1C=C(Br)Br | – | inactive
[O-][Cl+3]([O-])([O-])O | – | inactive
Brc1ccc(Oc2cc(Br)c(Br)cc2Br)c(Br)c1 | – | inactive
CC1(C)C(C=C(Cl)Cl)[C@H]1C(=O)O[C@H](C#N)c1cccc(Oc2ccccc2)c1 (some centres not stated) | – | inactive
O=C1N[C@@H]2C(=C[C@H](O)[C@@H](O)[C@H]2O)c2cc3c(c(O)c21)OCO3 | – | inactive
CC1(C)C(C=C(Cl)c2ccc(Cl)cc2)C1C(=O)OC(C#N)c1ccc(F)c(Oc2ccccc2)c1 (configuration not stated) | – | inactive
CP(=O)(O)CCC(N)C(=O)O (configuration not stated) | – | inactive
[Cd+2].[Cl-].[Cl-] | 17.7 µM (active) | –

SMILES | AC50 | outcome
CCOP(=O)(OCC)SCSC(C)(C)C | – | inactive
CC(=O)[O-].CC(=O)[O-].O.O.O.[Pb+2] | – | inactive
CC1(C)[C@H](C=C(Cl)Cl)[C@H]1C(=O)OCc1c(F)c(F)cc(F)c1F | – | inactive
C[n+]1ccc(-c2ccccc2)cc1 | – | inactive
CC(C)CCCCCCCOP(=O)(Oc1ccccc1)Oc1ccccc1 | – | inactive
C[n+]1ccc(-c2cc[n+](C)cc2)cc1 | – | inactive
CC1(C)[C@@H](C=C(Cl)Cl)[C@@H]1C(=O)O[C@@H](C#N)c1ccc(F)c(Oc2ccccc2)c1 | – | inactive
O=[As]O | – | inactive
CCOP(=O)(OCC)SCSCC | – | inactive
CCOP(=S)(OCC)SCS(=O)C(C)(C)C (configuration not stated) | – | inactive
Cn1nc(C(F)(F)F)c(CS(=O)(=O)C2=NOC(C)(C)C2)c1OC(F)F | – | inactive
CNC(=N[N+](=O)[O-])NCC1CCOC1 (configuration not stated) | – | inactive
Brc1ccc(Oc2ccc(Br)cc2Br)c(Br)c1 | – | inactive
C/C(=C/C=C/[C@@H](C)C(=O)O)[C@H]1CN[C@H](C(=O)O)[C@H]1CC(=O)O | – | inactive
CNC1(c2ccccc2Cl)CCCCC1=O (configuration not stated) | – | inactive
